In the supplement of paper PMC13380429 one finds morphology score and SARS-CoV-2 infection rate data, which are given here for 29 compounds.

Assay [1] relates to Vero E6 infected with SARS-CoV-2. Description: morphology score (similarity to uninfected cells); higher = more like uninfected cells. The note with it: 24 h.
Assay [2] has the same test system. The experiment in a line: SARS-CoV-2 infection rate relative to infected DMSO; higher = more infection, active = 60 or less. To be noted: 24 h.

Regarding `COCCOCCOc1ccc(C2=N[C@@](C)(C(=O)O)CS2)c(O)c1` (10 µM), in assay [1], the morphology score amounted to 0.128. For the same compound, the SARS-CoV-2 infection rate in assay [2] was 102% (inactive).
The corresponding values for `CC1CNc2c(cccc2S(=O)(=O)N[C@@H](CCCNC(=N)N)C(=O)N2CC[C@@H](C)C[C@@H]2C(=O)O)C1` (mixture of isomers) [argatroban] (10 µM) are -0.0153 and 115% (inactive).
The corresponding values for `Cn1cnc(N)c2ncnc1-2` [3-methyladenine] (10 µM) are 0.258 and 93% (inactive).
The corresponding values for `CN(C(=O)CN(CCO)CC(=O)N(C)C(C)(C)Cc1ccccc1)C(C)(C)Cc1ccccc1` [oxethazaine] (10 µM) are -0.169 and 102% (inactive).
On to `COC(=O)c1ccc2c(c1)NC(=O)/C2=C(\Nc1ccc(N(C)C(=O)CN2CCN(C)CC2)cc1)c1ccccc1` [nintedanib] (10 µM), for which the morphology score in assay [1] was -0.0524. In assay [2], the SARS-CoV-2 infection rate is 108% (inactive).
Compound `C1N2CN3CN1CN(C2)C3` [methenamine] (10 µM) displayed a morphology score in assay [1] of 0.11. Moreover, in assay [2], the SARS-CoV-2 infection rate was 100% (inactive).
The matching figures for `CCNC(=O)/C=C/c1cccc(Br)c1` [cinromide] (10 µM): 0.135 and 96% (inactive).
The matching figures for `Cc1c(-c2ccccc2)oc2c(C(=O)OCCN3CCCCC3)cccc2c1=O` [flavoxate] (10 µM): 0.4 and 88% (inactive).
Take `CC(OC(=O)NCC1(CC(=O)O)CCCCC1)OC(=O)C(C)C` (stereo not drawn) [gabapentin-enacarbil] (10 µM): in assay [1], the morphology score is -0.0175. Moreover, the SARS-CoV-2 infection rate in assay [2] was 112% (inactive).
The matching figures for `CCc1cn([C@H]2C[C@H](O)[C@@H](CO)O2)c(=O)[nH]c1=O` [edoxudine] (10 µM): 0.0361 and 108% (inactive).
The corresponding values for `N[C@@H](C(=O)O)c1ccc(C(=O)O)c(C(=O)O)c1` (racemic) (10 µM) are 0.105 and 98.2% (inactive).
The matching figures for `Cc1cc([N+](=O)[O-])ccc1NS(=O)(=O)c1cc(Cl)ccc1Cl` (0.833333 µM): 0.153 and 101% (inactive).
In assay [1], `CCc1cccc(CC)c1NC(=O)CN(CC(=O)O)CC(=O)O` [etifenin] (10 µM) gave a morphology score of 0.115. In addition, in assay [2], the SARS-CoV-2 infection rate was 109% (inactive).
The corresponding values for `Nc1ccc(S(=O)(=O)c2ccc(N)cc2)cc1` [dapsone] (10 µM) are -0.179 and 99.5% (inactive).
The matching figures for `COc1cc2c(cc1OC(C)C)[C@H](c1ccc(Cl)cc1)N(c1ccc(N(C)C[C@H]3CC[C@H](N4CCN(C)C(=O)C4)CC3)cc1)C(=O)C2` (0.833333 µM): 0.244 and 93.5% (inactive).
The corresponding values for `C=CCN1CCCC1CNC(=O)c1cc2nn[nH]c2cc1OC` (stereo not drawn) [alizapride] (10 µM) are -0.124 and 121% (inactive).
In turn, `FC(F)(F)c1ccccc1-c1cc(C(F)(F)F)c2[nH]c(C3=NOC4(CCCCC4)C3)nc2c1` (10 µM) had a morphology score in assay [1] of -0.000445. The SARS-CoV-2 infection rate in assay [2] is 104% (inactive).
For `CCCCC1(COC(=O)CCC(=O)O)C(=O)N(c2ccccc2)N(c2ccccc2)C1=O` [suxibuzone] (10 µM), the morphology score in assay [1] amounted to 0.183. Also, in assay [2], the SARS-CoV-2 infection rate was 94.5% (inactive).
The matching figures for `CC(C)(C)C(=O)OCOC(=O)[C@@H]1N2C(=O)[C@@H](/N=C/N3CCCCCC3)[C@H]2SC1(C)C` [pivmecillinam] (10 µM): -0.0287 and 99% (inactive).
The matching figures for `OC[C@H]1O[C@@H](n2cnc3c(NC4CCCC4)nc(Cl)nc32)[C@H](O)[C@@H]1O` [2-chloro-N6-cyclopentyladenosine] (10 µM): 0.106 and 95% (inactive).
Consider `C=C[C@]1(C)C[C@@H](OC(=O)CS[C@@H]2C[C@H]3CC[C@@H](C2)N3C)[C@]2(C)[C@H](C)CC[C@]3(CCC(=O)[C@H]32)[C@@H](C)[C@@H]1O` [retapamulin] (10 µM), for which the morphology score in assay [1] was 0.0286. Also, the SARS-CoV-2 infection rate in assay [2] was 109% (inactive).
The corresponding values for `C[C@H](NC(=O)c1sccc1OCc1ccc(Cl)cc1)c1ccccc1` (10 µM) are 0.0842 and 94.5% (inactive).
With `N#CC(C#N)=Cc1ccc(O)c(O)c1` [tyrphostin-AG-18] (10 µM), the morphology score in assay [1] was determined as 0.204. In addition, in assay [2], the SARS-CoV-2 infection rate is 100% (inactive).
Turning to `CCCCOc1nc(N)c2c(n1)N(Cc1cccc(CN3CCCC3)c1)CC(=O)N2` (10 µM), the morphology score in assay [1] is -0.135. In addition, in assay [2], the SARS-CoV-2 infection rate is 106% (inactive).
The corresponding values for `O=C(O)CC1CC(c2ccccc2)=NO1` (stereo not drawn) (10 µM) are -0.0313 and 116% (inactive).
The corresponding values for `CCOc1cc(N2CCC(O)CC2)ccc1Nc1ncc2c(n1)N(C)c1ccccc1C(=O)N2C` (0.833333 µM) are -0.0631 and 114% (inactive).
The matching figures for `COc1cc(OC)c(/C=C2/C(=O)Nc3ccccc32)c(OC)c1` (10 µM): -0.0269 and 96.5% (inactive).
Consider `Cc1cccc(C)c1OCC(=O)N[C@@H](Cc1ccccc1)[C@@H](O)C[C@H](Cc1ccccc1)NC(=O)[C@H](C(C)C)N1CCCNC1=O` [lopinavir] (10 µM), for which the morphology score in assay [1] worked out at 0.184. Moreover, the SARS-CoV-2 infection rate in assay [2] is 105% (inactive).
The corresponding values for `CC(C)(CO)[C@@H](O)C(=O)NCCC(=O)O` [pantothenic-acid] (10 µM) are 0.0324 and 110% (inactive).
